# Measurements as given in PubChem BioAssay (Tox21).
# Values without a mark were called inactive. Inconclusive results are not listed. Where a call stands in place of a potency, no number is given. Activity calls are given as the source filed them. Unless noted, calls come from the whole dose curve; as a rule, active = well fitted curve in the direction sought with a large enough effect in the repeat runs; inconclusive = weak or mixed curves; inactive = no such curve, though single readings can be large; an effect the other way counts as inactive or inconclusive.
# How the values were obtained:
# [1] = qHTS assay to identify small molecule antagonists of the estrogen receptor alpha (ER-alpha) signaling pathway using the BG1 cell line in the presence of 0.1 nM 17-beta-estradiol - cell viability counter screen (AID 1259241); note: nearly all actives have a fitted effect of over 40% in size; note: potency is the fitted concentration of half-maximal effect
# Summary of the method: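 VM7Luc4E2 cells (endogenous full-length ER-alpha, 4xERE-luciferase), cultured 5 days in charcoal-stripped serum, exposed to compounds with 0.1 nM 17beta-estradiol (final) for 22 hr at 37C. Viability read in same wells as live-cell protease fluorescence after 30 min.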
# [2] = qHTS assay to identify small molecule antagonists of the androgen receptor (AR) signaling pathway using the MDA cell line in the presence of 0.5 nM R1881 - cell viability counter screen (AID 1259242); note: nearly all actives have a fitted effect of over 45% in size; note: potency is the fitted concentration of half-maximal effect
# Summary of the method: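 Live-cell protease fluorescence, CellTiter-Fluor, 30 min at 37C. Cells: MDA-kb2, 3,000/well, preincubated 5 hr. Compounds plus 0.5 nM R1881 final, 16 hr, 37C, 0% CO2.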
# [3] = target: Androgen receptor (Homo sapiens) (UniProt P10275); test: qHTS assay to identify small molecule antagonists of the androgen receptor (AR) signaling pathway using the MDA cell line in the presence of 0.5 nM R1881 (AID 1259243); note: nearly all actives have a fitted effect of over 50% in size; note: potency is the fitted concentration of half-maximal effect
# Sequence of Androgen receptor (Homo sapiens) (P10275 whole entry, looked up): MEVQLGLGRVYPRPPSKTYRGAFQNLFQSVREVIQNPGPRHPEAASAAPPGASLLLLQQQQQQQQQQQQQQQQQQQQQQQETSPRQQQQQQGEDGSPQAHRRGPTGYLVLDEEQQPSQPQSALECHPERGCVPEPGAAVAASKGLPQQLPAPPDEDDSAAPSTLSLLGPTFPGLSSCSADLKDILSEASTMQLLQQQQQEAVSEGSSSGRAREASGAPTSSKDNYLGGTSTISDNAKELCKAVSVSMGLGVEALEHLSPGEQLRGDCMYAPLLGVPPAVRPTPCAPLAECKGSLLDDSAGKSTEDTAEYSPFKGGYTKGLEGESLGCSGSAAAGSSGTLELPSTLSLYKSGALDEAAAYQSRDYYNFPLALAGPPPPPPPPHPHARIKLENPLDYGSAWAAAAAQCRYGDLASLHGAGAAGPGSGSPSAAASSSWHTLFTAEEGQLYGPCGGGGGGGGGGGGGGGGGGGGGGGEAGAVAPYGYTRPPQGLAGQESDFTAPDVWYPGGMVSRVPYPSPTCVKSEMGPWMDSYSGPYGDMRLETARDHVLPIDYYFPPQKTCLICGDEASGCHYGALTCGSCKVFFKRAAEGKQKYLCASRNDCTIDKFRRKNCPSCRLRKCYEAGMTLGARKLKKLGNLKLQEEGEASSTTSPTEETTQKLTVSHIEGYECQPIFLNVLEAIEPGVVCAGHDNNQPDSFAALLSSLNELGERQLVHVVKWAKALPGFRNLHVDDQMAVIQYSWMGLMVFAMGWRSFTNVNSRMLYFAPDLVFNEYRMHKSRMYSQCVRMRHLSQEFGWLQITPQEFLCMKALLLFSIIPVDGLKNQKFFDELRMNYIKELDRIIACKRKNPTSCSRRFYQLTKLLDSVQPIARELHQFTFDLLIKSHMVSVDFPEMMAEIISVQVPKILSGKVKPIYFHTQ
# Summary of the method: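 MDA-kb2, MMTV-luc (AR/GR elements); 3,000 cells/well; cpd + 0.5 nM R1881 final; 16 hr 37C, 0% CO2; ONE-Glo 30 min RT; luminescence.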
# [4] = target: Estrogen receptor (Homo sapiens) (UniProt P03372); test: qHTS assay to identify small molecule antagonists of the estrogen receptor alpha (ER-alpha) signaling pathway using the BG1 cell line in the presence of 0.1 nM 17-beta-estradiol (AID 1259244); note: nearly all actives have a fitted effect of over 50% in size; note: potency is the fitted concentration of half-maximal effect
# Sequence of Estrogen receptor (Homo sapiens) (P03372 whole entry, looked up): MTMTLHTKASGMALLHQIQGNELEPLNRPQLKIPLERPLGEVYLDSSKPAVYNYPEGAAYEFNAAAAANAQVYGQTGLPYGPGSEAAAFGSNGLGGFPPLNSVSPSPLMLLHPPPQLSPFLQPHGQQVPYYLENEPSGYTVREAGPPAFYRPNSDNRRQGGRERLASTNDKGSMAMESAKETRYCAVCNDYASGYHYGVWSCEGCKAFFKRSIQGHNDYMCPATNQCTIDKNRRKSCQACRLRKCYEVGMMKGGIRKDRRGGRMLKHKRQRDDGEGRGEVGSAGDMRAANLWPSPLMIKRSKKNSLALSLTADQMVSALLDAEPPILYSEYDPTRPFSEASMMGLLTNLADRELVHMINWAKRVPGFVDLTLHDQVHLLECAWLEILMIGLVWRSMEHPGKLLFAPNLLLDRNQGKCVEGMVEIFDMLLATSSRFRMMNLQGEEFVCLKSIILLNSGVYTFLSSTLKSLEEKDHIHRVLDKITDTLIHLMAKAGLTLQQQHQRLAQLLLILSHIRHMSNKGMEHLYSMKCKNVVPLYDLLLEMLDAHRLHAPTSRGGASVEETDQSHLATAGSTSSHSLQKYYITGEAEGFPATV
# Summary of the method: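 Luminescence after ONE-Glo (30 min, room temperature) measured ERE-luciferase activity in VM7Luc4E2 cells treated 22 h with compound and 0.1 nM final 17beta-estradiol as stimulator.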
# [5] = qHTS assay to identify small molecule HDAC inhibitors (AID 1259364); note: potency is the fitted concentration of half-maximal effect;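 note: wild-type HCT-116 cells with endogenous class I/II HDAC activity; nearly all actives have a fitted effect of over 45% in size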
# Summary of the method: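 HCT-116 (wild type), 1,500 cells/well, overnight; compound 2 hr 37C 5% CO2; HDAC-Glo I/II reagent 30 min RT; luminescence readout.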
# [6] = qHTS assay to identify small molecule HDAC inhibitors - cell viability counter screen (AID 1259365); note: series mostly up to about 92 µM; nearly all actives have a fitted effect of over 50% in size
# Summary of the method: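 Wild-type HCT-116 cells, 1,500/well, cultured overnight, then compound-treated 2 h at 37 C. Viability measured as ATP luminescence with CellTiter-Glo after 30 min at room temperature.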
# [7] = qHTS assay to identify small molecule agonists of the sonic hedgehog signaling (Shh) pathway - cell viability counter screen (AID 1259366); note: nearly all actives have a fitted effect of over 50% in size; note: potency is the fitted concentration of half-maximal effect
# Summary of the method: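 NIH/3T3-derived Gli1-Luc reporter cells, 2,000 per well, received compound after 4 h and were treated about 23 h at 37C. Viability measured in the same wells by CellTiter-Fluor fluorescence after 1 h.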
# [8] = qHTS assay to identify small molecule antagonists of the sonic hedgehog signaling (Shh) pathway - cell viability counter screen (AID 1259367); note: nearly all actives have a fitted effect of over 55% in size; note: potency is the fitted concentration of half-maximal effect
# Summary of the method: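 Viability was read by CellTiter-Fluor fluorescence in the same wells, reagent added 23 hr into compound treatment and incubated 1 hr at 37C. The 3T3 Gli1-Luc reporter cells (2,000/well) received conditioned medium after compound and ran 24 hr.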
# [9] = target: Estrogen receptor beta (Homo sapiens) (UniProt Q92731); test: qHTS assay to identify small molecule antagonists of the estrogen receptor beta (ER-beta) signaling pathway (AID 1259378; active = well fitted inhibition curve with a large enough effect in the signal ratio in the repeat runs, not every such curve was filed as active; the % refers to the signal ratio; note: potency is the fitted concentration of half-maximal effect)
# Sequence of Estrogen receptor beta (Homo sapiens) (Q92731 whole entry, looked up): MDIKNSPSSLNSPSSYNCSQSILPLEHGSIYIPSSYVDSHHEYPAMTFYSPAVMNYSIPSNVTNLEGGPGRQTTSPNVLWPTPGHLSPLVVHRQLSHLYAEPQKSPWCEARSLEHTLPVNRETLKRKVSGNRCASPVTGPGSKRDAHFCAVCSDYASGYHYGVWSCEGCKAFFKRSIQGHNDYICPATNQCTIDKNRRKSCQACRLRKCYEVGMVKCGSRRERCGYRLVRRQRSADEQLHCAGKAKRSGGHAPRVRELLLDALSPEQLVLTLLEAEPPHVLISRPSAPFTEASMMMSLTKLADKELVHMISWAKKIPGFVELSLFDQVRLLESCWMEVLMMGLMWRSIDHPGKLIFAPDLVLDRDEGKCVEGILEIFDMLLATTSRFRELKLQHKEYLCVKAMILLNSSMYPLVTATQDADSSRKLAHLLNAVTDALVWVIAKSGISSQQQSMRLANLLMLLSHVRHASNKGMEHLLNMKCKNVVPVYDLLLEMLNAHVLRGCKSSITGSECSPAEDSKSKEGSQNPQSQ
# Summary of the method: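 Antagonist mode: compounds added to beta-lactamase reporter HEK293T ER-beta-UAS cells stimulated with E2 (1nM final), 16 hr at 37C. LiveBLAzer B/G FRET substrate, 2 hours room temperature, fluorescence read-out.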
# [10] = qHTS assay to identify small molecule agonists of the estrogen receptor beta (ER-beta) signaling pathway - cell viability counter screen (AID 1259380); note: nearly all actives have a fitted effect of over 30% in size
# Summary of the method: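 Luminescence read-out (CellTiter-Glo, 30 min, room temp) taken in the same wells as the beta-lactamase reporter assay; ER-beta-UAS-bla HEK293T cells exposed to DMSO-dissolved compounds for 16 hr at 37C in 2% charcoal-stripped FBS medium.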
# [11] = target: Androgen receptor (Homo sapiens) (UniProt P10275); test: qHTS assay to identify small molecule agonists of the androgen receptor (AR) signaling pathway in the presence of an antagonist (AID 1259381; calls by dose curve; note: nearly all actives have a fitted effect of over 15% in size; note: potency is the fitted concentration of half-maximal effect)
# Summary of the method: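 Luciferase read-out (ONE-Glo, 30min room temperature) in MDA-kb2 MMTV-reporter cells; agonist mode run in presence of AR antagonist nilutamide, 3.0uM final. Compounds tested as 15-point series, 16hr exposure at 37C, 0% CO2.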
# [12] = qHTS assay to identify small molecule antagonists of the estrogen receptor beta (ER-beta) signaling pathway - cell viability counter screen (AID 1259382);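 note: HEK293T cells carrying ER-beta-UAS-bla reporter stimulated with estradiol; series mostly up to about 92 µM; nearly all actives have a fitted effect of over 55% in size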
# Summary of the method: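 Luminescent ATP read-out (CellTiter-Glo, 30 min, RT) taken in the same wells as the bla reporter assay. HEK293T ER-beta-UAS-bla cells in 2% charcoal-stripped FBS were exposed to compounds with 1nM E2 for 16 hr at 37C.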
# [13] = target: Estrogen receptor (Homo sapiens) (UniProt P03372); test: qHTS assay to identify small molecule agonists of the estrogen receptor alpha (ER-alpha) signaling pathway in the presence of an antagonist (AID 1259383; calls by dose curve; note: nearly all actives have a fitted effect of over 15% in size; note: potency is the fitted concentration of half-maximal effect; for activation: top concentration of the series differs between compounds)
# Summary of the method: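 Luciferase luminescence (ONE-Glo, 30min at room temperature) measured in VM7Luc4E2 cells after 22hr compound exposure at 15 concentrations, with 10.0nM ICI-182,780 final present; cells express endogenous ER-alpha and carry four EREs upstream of luciferase.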
# [14] = qHTS assay to identify small molecule agonists or antagonists of the thyroid stimulating hormone receptor (TSHR) signaling pathway - wild type cell line counter screen (AID 1259384; calls by dose curve)
# Summary of the method: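 Counter screen in untransfected Hek293: compounds (15-point titration, triplicate) plus phosphodiesterase inhibitor Ro20-1724 added after 18 h plating; 30 min RT. Intracellular cAMP via competitive d2/cryptate immunoassay, 1 h incubation.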
# [15] = target: Thyrotropin receptor (Homo sapiens) (UniProt P16473); test: qHTS assay to identify small molecule antagonists of the thyroid stimulating hormone receptor (TSHR) signaling pathway (AID 1259385; calls by dose curve; note: nearly all actives have a fitted effect of over 20% in size)
# Sequence of Thyrotropin receptor (Homo sapiens) (P16473 whole entry, looked up): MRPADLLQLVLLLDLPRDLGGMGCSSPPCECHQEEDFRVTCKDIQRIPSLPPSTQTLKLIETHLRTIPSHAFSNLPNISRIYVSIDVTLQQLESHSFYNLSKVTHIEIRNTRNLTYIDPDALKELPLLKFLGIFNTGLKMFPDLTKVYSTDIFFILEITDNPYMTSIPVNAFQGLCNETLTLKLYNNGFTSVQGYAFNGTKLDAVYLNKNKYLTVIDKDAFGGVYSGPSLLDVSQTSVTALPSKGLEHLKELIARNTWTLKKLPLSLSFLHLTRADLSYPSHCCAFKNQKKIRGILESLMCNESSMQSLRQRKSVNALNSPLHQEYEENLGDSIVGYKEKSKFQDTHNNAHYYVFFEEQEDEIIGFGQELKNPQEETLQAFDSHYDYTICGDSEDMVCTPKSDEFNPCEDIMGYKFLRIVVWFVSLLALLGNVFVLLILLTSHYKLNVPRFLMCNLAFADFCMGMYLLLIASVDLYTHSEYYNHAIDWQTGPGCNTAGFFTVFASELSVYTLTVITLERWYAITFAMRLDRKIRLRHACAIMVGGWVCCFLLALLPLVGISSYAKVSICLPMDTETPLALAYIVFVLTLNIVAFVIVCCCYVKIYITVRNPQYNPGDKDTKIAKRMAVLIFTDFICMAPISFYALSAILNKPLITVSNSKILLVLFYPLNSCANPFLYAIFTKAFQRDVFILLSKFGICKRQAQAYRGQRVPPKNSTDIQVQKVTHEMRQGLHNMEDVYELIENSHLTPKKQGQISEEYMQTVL
# Summary of the method: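 Antagonist mode: compound-treated TSHR-expressing HEK293 cells were stimulated with 1.5 ng/mL TSH (final) in presence of Ro20-1724 for 30 min at RT. HTRF cAMP detection after 1 h; each compound tested at 15 concentrations, triplicate.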
# [16] = qHTS assay to identify small molecule phospholipidosis (PLD) inducers (AID 1259344; active = well fitted curve in the direction sought with a large enough effect; an effect the other way counts as inactive or inconclusive)
# Summary of the method: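 Phospholipid accumulation was scored by imaging: fixed, Hoechst-counterstained HepG2 cells stained with LipidTOX Red after 24 h compound exposure at 37 C. Read-outs were pit count and pit intensity per well or per cell, with amiodarone and DMSO controls.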
# [17] = qHTS assay to identify small molecule agonists of the sonic hedgehog signaling (Shh) pathway (AID 1259368; calls by dose curve;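 note: NIH/3T3-derived 3T3Gli1-Luc cells carrying a stable Gli1-driven firefly luciferase reporter; series mostly up to about 92 µM; nearly all actives have a fitted effect of over 15% in size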)
# Summary of the method: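 Read-out: firefly luciferase luminescence from a Gli1 response element reporter stably integrated in NIH/3T3-derived 3T3Gli1-Luc cells, measured 30 min at room temperature after reagent addition. Compound exposure lasted 24 hr at 37 C, 5% CO2.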
# [18] = target: Estrogen receptor beta (Homo sapiens) (UniProt Q92731); test: qHTS assay to identify small molecule agonists of the estrogen receptor beta (ER-beta) signaling pathway (AID 1259377; active = well fitted activation curve with a large enough effect in the signal ratio in the repeat runs, not every such curve was filed as active; the % refers to the signal ratio; note: potency is the fitted concentration of half-maximal effect)
# Summary of the method: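 ER-beta-UAS-bla HEK293T cells in medium with 2% charcoal-stripped FBS were exposed to compounds for 16 h at 37C. Beta-lactamase reporter activity was read as fluorescence after 2 h with LiveBLAzer B/G FRET substrate at room temperature.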
# [19] = qHTS assay to identify small molecule agonists of the androgen receptor (AR) signaling pathway in the presence of an antagonist - cell viability counter screen (AID 1259379); note: nearly all actives have a fitted effect of over 25% in size; note: potency is the fitted concentration of half-maximal effect
# Summary of the method: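 Viability counter screen: CellTiter-Fluor fluorescence, measured in the same wells as the luciferase read-out. MDA-kb2 cells, 3,000/well, with nilutamide at 3.0uM final and compounds at 15 concentrations, 16 hr at 37C, 0% CO2.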
# [20] = qHTS assay to identify small molecule antagonists of the sonic hedgehog signaling (Shh) pathway (AID 1259369; calls by dose curve; note: nearly all actives have a fitted effect of over 45% in size; note: potency is the fitted concentration of half-maximal effect)
# Summary of the method: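 Luminescence readout: firefly Luc under Gli1 response element in 3T3Gli1-Luc cells (NIH/3T3 clone). Antagonist mode, stimulation by conditioned medium; compound exposure 24hr at 37 C, 5% CO2.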
structure (smiles),measurement,setting,value
Cc1cc(=O)[nH]o1,Potency,[1],inactive
same,Potency,[2],inactive
same,Potency,[3],inactive
same,Potency,[4],inactive
same,Potency,[5],inactive
same,Potency,[6],inactive
same,Potency,[7],inactive
same,Potency,[8],inactive
same,Potency,[9],inactive
same,Potency,[10],inactive
same,Potency,[11],inactive
same,Potency,[12],inactive
same,Potency,[13],inactive
same,outcome,[14],inactive
same,Potency,[15],inactive
O=[N+]([O-])C(Br)(CO)CO,Potency,[1],inactive
same,Potency,[2],inactive
same,Potency,[3],inactive
same,Potency,[4],inactive
same,outcome,[16],inactive
same,Potency,[5],inactive
same,Potency,[6],inactive
same,Potency,[7],48.6 µM (active)
same,Potency,[8],61.1 µM (active)
same,Potency,[17],inactive
same,Potency,[18],inactive
same,Potency,[9],inactive
same,Potency,[19],inactive
same,Potency,[11],inactive
same,Potency,[12],inactive
same,Potency,[13],inactive
same,outcome,[14],inactive
same,Potency,[15],inactive
COc1ccc(-c2ccccc2)cc1NNC(=O)OC(C)C,Potency,[1],inactive
same,Potency,[2],inactive
same,Potency,[3],63.7 µM (active)
same,Potency,[4],71.5 µM (active)
same,Potency,[5],inactive
same,Potency,[6],inactive
same,Potency,[7],inactive
same,Potency,[17],inactive
same,Potency,[18],inactive
same,Potency,[9],63.7 µM (active)
same,Potency,[11],inactive
same,Potency,[13],inactive
C[C@]12CC[C@H]3[C@@H](CCC4=CC(=O)CC[C@@H]43)[C@@H]1CC[C@@H]2OC(=O)CCC1CCCCC1,Potency,[1],inactive
same,Potency,[2],inactive
same,Potency,[3],inactive
same,Potency,[5],inactive
same,Potency,[6],inactive
same,Potency,[7],inactive
same,Potency,[8],inactive
same,Potency,[17],inactive
same,Potency,[20],inactive
same,Potency,[18],1.19 µM (active)
same,Potency,[19],inactive
same,Potency,[10],inactive
same,Potency,[11],0.0422 µM (active)
same,Potency,[12],inactive
same,Potency,[13],1.68 µM (active)
CC[C@H]1C[C@H]2[C@@H]3CCC4=CC(=O)CC[C@@H]4[C@H]3CC[C@]2(C)[C@H]1O,Potency,[1],inactive
same,Potency,[2],inactive
same,Potency,[4],inactive
same,PLD induction,[16],1.62% [at 7.66 µM]
same,Potency,[5],inactive
same,Potency,[6],inactive
same,Potency,[7],inactive
same,Potency,[20],inactive
same,Potency,[18],inactive
same,Potency,[10],inactive
same,Potency,[12],inactive
same,Potency,[13],inactive
same,outcome,[14],inactive
same,Potency,[15],inactive
C=CCC1([C@H](C)CCC)C(=O)NC(=O)NC1=O,Potency,[1],inactive
same,Potency,[2],inactive
same,Potency,[4],inactive
same,outcome,[16],inactive
same,Potency,[5],inactive
same,Potency,[6],inactive
same,Potency,[7],inactive
same,Potency,[8],inactive
same,Potency,[17],inactive
same,Potency,[20],inactive
same,Potency,[9],inactive
same,Potency,[19],inactive
same,Potency,[10],inactive
same,Potency,[12],inactive
same,Potency,[13],inactive
same,outcome,[14],inactive
same,Potency,[15],inactive
II,Potency,[1],inactive
same,Potency,[2],inactive
same,Potency,[3],inactive
same,Potency,[6],inactive
same,Potency,[7],inactive
same,Potency,[17],inactive
same,Potency,[20],inactive
same,Potency,[19],inactive
same,Potency,[11],inactive
same,Potency,[13],inactive
O=S1(=O)OC(c2cc(Br)c(O)c(Br)c2)(c2cc(Br)c(O)c(Br)c2)c2ccccc21,Potency,[1],14.1 µM (active)
same,Potency,[2],22.3 µM (active)
same,Potency,[3],5.6 µM (active)
same,Potency,[5],3.97 µM (active)
same,Potency,[7],14.1 µM (active)
same,Potency,[8],15.8 µM (active)
same,Potency,[17],inactive
same,Potency,[20],7.05 µM (active)
same,Potency,[19],25 µM (active)
same,Potency,[11],inactive
same,Potency,[13],inactive
CNC(C)Cc1ccccc1OC (stereo not drawn),Potency,[1],inactive
same,Potency,[2],inactive
same,Potency,[4],inactive
same,outcome,[16],inactive
same,Potency,[5],inactive
same,Potency,[6],inactive
same,Potency,[7],inactive
same,Potency,[8],inactive
same,Potency,[17],inactive
same,Potency,[20],inactive
same,Potency,[19],inactive
same,Potency,[10],inactive
same,Potency,[12],inactive
same,Potency,[13],inactive
same,outcome,[14],inactive
same,Potency,[15],inactive
